Measurements from PubChem BioAssay (Tox21).
Inconclusive results are not listed. Values without a mark were called inactive. Activity calls are given as the source filed them. Calls follow the shape of the dose curve; as a rule, active = well fitted cell-killing curve with a large enough effect in the repeat runs; inconclusive = weak or mixed curves, or effect the other way; inactive = no such curve, though single readings can be large or run the other way.

test: qHTS assay to identify small molecule antagonists of the glucocorticoid receptor (GR) signaling pathway - cell viability counter screen (AID 720693); details: GR-bla HeLa viability, CellTiter-Glo luminescence, 18 h, with 5 nM dexamethasone present; series mostly up to 58.5 µM; viability change, negative = cytotoxic: at the top concentration; also: nearly all actives have a fitted effect of over 55% in size
From the text: National Center for Advancing Translational Sciences [NCATS]
NIH Chemical Genomics Center [NCGC]
U.S. Environmental Protection Agency [EPA]
National Institutes of Environmental Health Sciences [NIEHS]
National Toxicology Program [NTP]
U.S. Food and Drug Administration [FDA]
The Glucocorticoid receptor (GR) is one of the members of the nuclear receptor family of ligand-dependent transcription factors. GR plays a critical role in carbohydrate, protein and lipid metabolisms and programmed cell death. CellSensor GR-bla HeLa cell line (Invitrogen) contains a beta-lactamase reporter gene under the control of the glucocorticoid response element stably integrated into HeLa cells, a cervical cancer cell line that expresses glucocorticoid receptor. The activation of the reporter gene under culture conditions can be detected by fluorescence intensity. This cell line has been used to screen the Tox21 10K compound library and to identify the compounds that inhibit the GR signaling. The cytotoxicity of the Tox21 compound library against the GR-bla HeLa cell line was tested in parallel by measuring the cell viability using CellTiter-Glo assay in the same wells.
Tox21 Assay Protocol Summary:
The GR-bla HeLa cells were dispensed at 1500 cells/5 ul/well in 1536-well black wall/clear bottom plates using a Multidrop Combi (ThermoFisher Scientific, Waltham, MA) dispenser. After the assay plates were incubated at a 37 C/5% CO2 incubator for 4 hours, 23 nL of compounds dissolved in DMSO, positive controls or DMSO only was transferred to the assay plate by a pintool station (Kalypsys, San Diego, CA), followed by addition of 1 uL of dexamethasone (5 nM, final concentration in the well). The plates were incubated at 37 C for 18 hours. After 1 uL of LiveBLAzerTM B/G FRET substrate was added using a Flying Reagent Dispenser (Aurora Discovery, San Diego, CA), the plates were incubated at room temperature (RT) for 2 hours, and fluorescence intensity was measured by an Envision plate reader (PerkinElmer, Shelton, CT). After measurement of bla assay, 3 ul CellTiter-Glo (Promega, Madison, WI) was added to measure the cytotoxicity and the plates were then incubated at RT for 30 min. The luminescence was measured using a ViewLux (Perkin Elmer) plate reader.
% is scaled to controls: 0 for no effect and ±100 for the full control effect.

Compound	viability change, negative = cytotoxic	Potency
CC(C)COC(=O)CCCCC(=O)OCC(C)C	-5.01%	
C=C(C)C(=O)OC1CC(C)CC(C)(C)C1 (stereo not given)	9.44%	
O=CN1CCOCC1	-0.284%	
CO/N=C(/C(=O)N[C@@H]1C(=O)N2C(C(=O)O)=C(Cn3nnc(C)n3)CS[C@H]12)c1csc(N)n1	-1.07%	
CCCCCCCCCCC	3.12%	
CCCCCCCCCCCCCCCCI	-2.48% [at 27 µM]	
O=[Si]=O	2.47%	
CCCO	-0.0868%	
O=P(O)(O)OCC(O)CO (stereo not given)	-1.21%	
CCOC(=O)CCCCCCCCC(=O)OCC	11.9%	
COC(/C=C(\C)CCC=C(C)C)OC	-6.95%	
Cc1cccc(Nc2ccncc2S(=O)(=O)NC(=O)NC(C)C)c1	-22.1% [at 27 µM]	
CCCCCCCCC(=O)OCC	0.577%	
CC(C)CCCC(C)CC=O (stereo not given)	-3.74%	
CNCc1ccccc1	18.2%	
NCCc1ccn[nH]1	-0.747% [at 27 µM]	
CCCCC(CC)COC(=O)c1ccccc1 (stereo not given)	-0.906%	
NS(=O)(=O)c1cc2c(cc1Cl)NC(C(Cl)Cl)NS2(=O)=O (stereo not given)	-1.27% [at 27 µM]	
CCCCCC1CCCC(=O)O1 (stereo not given)	8.41%	
CC(C)CCCCCCOC(=O)C1CCCCC1C(=O)OCCCCCCC(C)C (stereo not given)	5.93%	

Compound	viability change, negative = cytotoxic	Potency
NC(=O)C1(N2CCCCC2)CCN(CCCC(=O)c2ccc(F)cc2)CC1	-0.958%	
CC(=O)OC(C(=O)c1ccccc1)c1ccccc1 (stereo not given)	14% [at 78.9 µM]	
CC(C)COC(=O)/C=C/c1ccccc1	-1.15%	
F[Si-2](F)(F)(F)(F)F		inactive
COc1cc([N+](=O)[O-])ccc1N	-7.09%	
CCCCC[Si](OCC)(OCC)OCC	-5.87%	
CC(C)COC(=O)COc1ccc(Cl)cc1Cl	13.2%	
CCC(C)(C)C1CCC(=O)CC1	-8.96%	
C=C(C)[C@@H]1CC[C@@H](C)C[C@@H]1O	4.3%	
Nc1ccc(S(=O)(=O)NC(=O)c2ccccc2)cc1	16.4% [at 27 µM]	
c1ccc(CNc2ncnc3nc[nH]c23)cc1	-2.27%	
COC(=O)CCC(=O)O	-4.93%	
CC(C)CCO	-0.604%	
CCCCCC1Nc2cc(C(F)(F)F)c(S(N)(=O)=O)cc2S(=O)(=O)N1 (stereo not given)	-6.91%	
COc1ccc(OC)c(NC(=O)CC(C)=O)c1	20.7%	
CCNC(=O)/C=C/c1cccc(Br)c1	-15.3%	
CCC(C)(CCC(C)C)C(=O)[O-].CCC(C)(CCC(C)C)C(=O)[O-].[Zn+2] (stereo not given)	3%	
C=CCOc1cc(Cl)ccc1C(=O)NCCN(CC)CC	0.794%	
COc1ccc(NS(=O)(=O)c2ccc(N)cc2)nn1	-7.91% [at 27 µM]	
CC(=O)OCC(=O)[C@@]1(O)[C@H](OC(C)=O)C[C@H]2[C@@H]3CCC4=CC(=O)C=C[C@]4(C)[C@@]3(F)[C@@H](O)C[C@@]21C	8.99%	
